In PubChem BioAssay (Tox21):
Inconclusive results are not listed. A call without a number means that no potency is given here. Unmarked numbers belong to inactive results. The source made the active and inactive calls. Calls come from the whole dose curve; as a rule, active = well fitted cell-killing curve with a large enough effect in the repeat runs; inconclusive = weak or mixed curves, or effect the other way; inactive = flat fitted curve, though single readings scatter.

What was measured:
[1] = cAMP Responsive Elements (CRE) small molecule antagonists, cell-based qHTS assay: qHTS cell viability counter screen (AID 2060913); note: nearly all actives have a fitted effect of over 40% in size
Outline: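 Steps: cells plated and held 18 hrs at 37 C/5% CO2; compounds and NKH477 (0.25 uM final) added; 3 hrs incubation; reporter substrate read; CellTiter-Glo added to measure cytotoxicity by luminescence.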

[2] = cAMP Responsive Elements (CRE) small molecule agonists, cell-based qHTS assay: qHTS cell viability counter screen (AID 2060914);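 note: viability read after 3 h of compound exposure; nearly all actives have a fitted effect of over 50% in size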
Outline: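 Cytotoxicity counter screen multiplexed with the CRE-bla reporter assay in HEK 293T cells: 3 h compound exposure at 37 °C, followed by CellTiter-Glo luminescence measured in the same wells.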
Potency is the fitted concentration of half-maximal effect.

With S=c1[nH]c2ccccc2[nH]1 the Potency [1] was “inactive” and the Potency [2] was “inactive”.
In the case of CC(C)(O)C(=O)Nc1ccc([N+](=O)[O-])c(C(F)(F)F)c1, the Potency [1] is reported as “inactive” and the Potency [2] is reported as “inactive”.
In the case of CCN(CC)Cc1nccn1-c1ccc([N+](=O)[O-])cc1C(=O)c1ccccc1Cl, the Potency [1] is reported as “inactive” and the Potency [2] is reported as “inactive”.
With CC(=O)[O][Sn]([c]1ccccc1)([c]1ccccc1)[c]1ccccc1 the Potency [1] was 6.11 µM (active) and the Potency [2] was 30.6 µM (active).
With N#Cc1sc2c(=O)c3ccccc3c(=O)c=2sc1C#N the Potency [1] was 61.1 µM (active) and the Potency [2] was 54.5 µM (active).
For CC(Cl)Cl, the Potency [1] was “inactive” and the Potency [2] was “inactive”.
For CN1C[C@H](C(=O)N[C@]2(C)O[C@@]3(O)[C@@H]4CCCN4C(=O)[C@H](Cc4ccccc4)N3C2=O)C=C2c3cccc4[nH]cc(c34)C[C@H]21, the Potency [1] was “inactive” and the Potency [2] was “inactive”.
In the case of CC(C=O)Cc1ccc2c(c1)OCO2 (stereo unspecified), the Potency [1] is reported as “inactive” and the Potency [2] is reported as “inactive”.
In the case of CCN(CC)C(=S)[S-].CCN(CC)C(=S)[S-].[Zn+2], the Potency [1] is reported as 6.8 µM (active) and the Potency [2] is reported as 19.2 µM (active).
With CCOc1ccc(N)cc1 the Potency [1] was “inactive” and the Potency [2] was “inactive”.
In the case of N#Cc1ccc(N(CC(N)=O)CC(F)(F)F)cc1C(F)(F)F, the Potency [1] is reported as “inactive” and the Potency [2] is reported as “inactive”.
In the case of BrCC(Br)(Br)Br, the Potency [1] is reported as “inactive” and the Potency [2] is reported as “inactive”.
In the case of N#CCCCCC#N, the Potency [1] is reported as “inactive” and the Potency [2] is reported as “inactive”.
In the case of N#CC(c1ccccc1)c1ccccc1, the Potency [1] is reported as “inactive” and the Potency [2] is reported as “inactive”.
For CCS(=O)(=O)C(C)(C)S(=O)(=O)CC, the Potency [1] was “inactive” and the Potency [2] was “inactive”.
For COC(C)(C)CCC[C@H](C)C/C=C/C(C)=C/C(=O)OC(C)C, the Potency [1] was “inactive” and the Potency [2] was “inactive”.
In the case of O=C1OC(c2ccc(O)c(S(=O)(=O)O)c2)(c2ccc(O)c(S(=O)(=O)O)c2)c2c(Br)c(Br)c(Br)c(Br)c21, the Potency [1] is reported as “inactive” and the Potency [2] is reported as “inactive”.
With ClC(Cl)C(Cl)(Cl)Cl the Potency [1] was “inactive” and the Potency [2] was “inactive”.
With COC(=O)c1sccc1S(=O)(=O)NC(=O)Nc1nc(C)nc(OC)n1 the Potency [1] was “inactive” and the Potency [2] was “inactive”.
Brc1c(Br)c(Br)c(Br)c(Br)c1Br showed a viability change, negative = cytotoxic [1] of 0.231% [at 8.39 µM] and an activity change, negative = cytotoxicity [2] of 7.31% [at 8.39 µM].
For CN(C)N=O, the Potency [1] was “inactive” and the Potency [2] was “inactive”.
With CCCCCCC1CCOC1=O (stereo unspecified) the Potency [1] was “inactive” and the Potency [2] was “inactive”.
With CN1CSC(=S)N(C)C1 the Potency [1] was “inactive” and the Potency [2] was “inactive”.
With C=CCN=C=S the Potency [1] was “inactive” and the Potency [2] was “inactive”.
With CCC1(c2ccccc2)C(=O)N=C(O)NC1=O (stereo unspecified) the Potency [1] was “inactive” and the Potency [2] was “inactive”.
With c1ccc2c(c1)cc1ccc3cccc4ccc2c1c34 the Potency [1] was “inactive” and the Potency [2] was “inactive”.
With CS(=O)(=O)Cl the Potency [1] was “inactive” and the Potency [2] was “inactive”.
NCC(CC(=O)O)c1ccc(Cl)cc1 (stereo unspecified) gave a viability change, negative = cytotoxic [1] of -0.747% [at 0.349 µM] and an activity change, negative = cytotoxicity [2] of -9.73% [at 0.349 µM].
For O=C(NCO)NCO, the Potency [1] was “inactive” and the Potency [2] was “inactive”.
For Oc1ccccc1Cl, the Potency [1] was “inactive” and the Potency [2] was “inactive”.
In the case of C[N+](C)(C)CC(=O)[O-], the Potency [1] is reported as “inactive” and the Potency [2] is reported as “inactive”.
For NC(=O)CI, the Potency [1] was “inactive” and the Potency [2] was “inactive”.
In the case of Cc1ccc(N(SC(F)(Cl)Cl)S(=O)(=O)N(C)C)cc1, the Potency [1] is reported as “inactive” and the Potency [2] is reported as “inactive”.
For Cc1ccc(CCl)cc1, the Potency [1] was “inactive” and the Potency [2] was “inactive”.
In the case of CC(C)(C1CCC(O)CC1)C1CCC(O)CC1 (stereo unspecified), the Potency [1] is reported as “inactive” and the Potency [2] is reported as “inactive”.
For CCC[CH2][Sn]([CH2]CCC)([CH2]CCC)[O][Sn]([CH2]CCC)([CH2]CCC)[CH2]CCC, the Potency [1] was 1.5 µM (active) and the Potency [2] was 1.34 µM (active).
With CC(Br)C(=O)O (stereo unspecified) the Potency [1] was “inactive” and the Potency [2] was “inactive”.
For O=[N+]([O-])c1cc(C(F)(F)F)c(Cl)c([N+](=O)[O-])c1Cl, the Potency [1] was “inactive” and the Potency [2] was “inactive”.
In the case of CCOC(=O)C(Cl)C(C)=O (stereo unspecified), the Potency [1] is reported as “inactive” and the Potency [2] is reported as “inactive”.
In the case of Nc1ccccc1, the Potency [1] is reported as “inactive” and the Potency [2] is reported as “inactive”.
For c1ccc2sc(SNC3CCCCC3)nc2c1, the Potency [1] was “inactive” and the Potency [2] was “inactive”.
With CNC(C)Cc1ccc2c(c1)OCO2 (stereo unspecified) the Potency [1] was “inactive” and the Potency [2] was “inactive”.
With O=C(O)CC(Cl)C(=O)O (stereo unspecified) the Potency [1] was “inactive” and the Potency [2] was “inactive”.
In the case of O=S(=O)(O)F, the Potency [1] is reported as “inactive” and the Potency [2] is reported as “inactive”.
For C/C(=N\NC(=O)Nc1cc(F)cc(F)c1)c1ncccc1C(=O)O, the Potency [1] was “inactive” and the Potency [2] was “inactive”.
For N#CCCC(Br)(C#N)CBr (stereo unspecified), the Potency [1] was “inactive” and the Potency [2] was “inactive”.
In the case of Clc1cccc2ccccc12, the Potency [1] is reported as “inactive” and the Potency [2] is reported as “inactive”.
For Nc1ccc(Cc2ccc(N)c(Cl)c2)cc1Cl, the Potency [1] was “inactive” and the Potency [2] was “inactive”.
In the case of CC[N+](=O)[O-], the Potency [1] is reported as “inactive” and the Potency [2] is reported as “inactive”.
For O=[N+]([O-])c1cc(C(F)(F)F)c(Cl)c([N+](=O)[O-])c1Nc1ncc(C(F)(F)F)cc1Cl, the Potency [1] was 30.6 µM (active) and the Potency [2] was 77 µM (active).
For COc1cc(CC(C)N)c(OC)cc1Br (stereo unspecified), the Potency [1] was “inactive” and the Potency [2] was “inactive”.
In the case of c1cc[n+]2c(c1)-c1cccc[n+]1CC2, the Potency [1] is reported as “inactive” and the Potency [2] is reported as “inactive”.
With C[C@]12CC[C@H]3[C@@H](CCC4=CC(=O)CC[C@@H]43)[C@@H]1CC[C@@H]2OC(=O)CCc1ccccc1 the Potency [1] was “inactive” and the Potency [2] was “inactive”.
